Measurements published in PubChem BioAssay (EPA / NIEHS).
Inconclusive results are not listed. The source made the active and inactive calls. Rule for the calls: active = hit-call score of the fitted dose curve at least 0.9, where 1 is the maximum; inconclusive = response in the unintended direction; inactive = score below 0.9.

What follows are compounds tested on zebrafish Peroxisome Proliferator-activated Receptor gamma (PPARg), gene 557037 (assay: ATG_zfPPARg_XSP1: Attagene TRANS-FACTORIAL Multi-Species (XSP1) HepG2 Assay for zebrafish Peroxisome Proliferator-activated Receptor gamma (PPARg) (AID 2283801)).
Method: ATG_XSP1_multi-species_TRANS is a cell-based, multiplexed assay created by modifying the existing Attagene TRANS-FACTORIAL system to include a panel of nuclear receptors from some or all the following species: human (Homo sapiens), mouse (Mus musculus), frog (Xenopus laevis), zebrafish (Danio rerio), chicken (Gallus gallus), and turtle (Chrysemys picta). The ECOTOX-FACTORIAL format uses HepG2, a human liver cell line, with measurements taken at 24 hours after chemical dosing in a 24-well plate. Xsp1 included 3 nM 6-alpha-fluorotestosterone to partially stimulate the androgen receptor.ATG_zfPPARg_XSP1 is one of 29 assay components measured or calculated from the ATG_XSP1_multi-species_TRANS assay. It is designed to make measurements of mRNA induction, a form of inducible reporter, as detected with fluorescence intensity signals by Reverse transcription polymerase chain reaction (RT-PCR) and Capillary electrophoresis technology.The assay endpoint ATG_zfPPARg_XSP1 was analyzed in the positive analysis fitting direction relative to DMSO as the negative control and baseline of activity. Using a type of inducible reporter, measures of mRNA for gain-of-signal activity can be used to understand the reporter gene at the transcription factor-level as they relate to the gene PPARg. Furthermore, this assay endpoint can be referred to as a primary readout, because this assay has produced multiple assay endpoints where this one serves a reporter gene function. To generalize the intended target to other relatable targets, this assay endpoint is annotated to the nuclear receptor intended target family, where the subfamily is non-steroidal.
Human liver HepG2 cells are transiently transfected with multiple reporter transcription units (MRTUs) in 6-well plates using FuGene 6 reagent (Roche; 3 ml FuGene/1 mg DNA). The MRTU constructs are regulated by a cis-regulating element (promoter). […] A major difference between the CIS and TRANS system is that in CIS activities of endogenous TFs are measured, whereas the TRANS assay evaluates changes in activities of exogenous, chimeric NR-Gal4 proteins. […] At the end of 24 hour incubation, total RNA was isolated using TriZol reagent (Invitrogen). The isolated RNA is then reverse-transcribed using oligo(dT) primer and Mo-MLV reverse transcriptase (Invitrogen) with DNAse I (Ambion) treatment for 30 min. The one-tenth of the produced cDNA was amplified by PCR using Taq DNA polymerase (Invitrogen) and two reporter sequence-specific primers. The PCR products were fluorescently labeled by primer extension with 6-arboxyfluorescein (6-FAM) 5'-labeled reporter sequence-specific primer (2 min at 95 C, 20 s at 68 C and 10 min at 72 C) and these products were digested with 5U of HpaI (New England Biolabs) for 2h at 37 C. The fragments were purified using Qiaquick PCR columns (Qiagen), analyzed on an ABI 3130xL genetic analyzer (Applied Biosystems) with peak positions identified by using a set of X-rhodamine (ROX)-labeled MapMarker1000 molecular weight standards (BioVentures). The raw capillary electrophoresis data was processed using Attagraph software (Attagene).

SMILES	outcome	AC50
CCOP(=S)(OCC)SCn1c(=O)oc2cc(Cl)ccc21	inactive	–
CCCN(CCC)c1c([N+](=O)[O-])cc(S(N)(=O)=O)cc1[N+](=O)[O-]	inactive	–
CCCCC(CC)COC(=O)c1ccccc1C(=O)OCC(CC)CCCC (configuration not stated)	inactive	–
COC(=O)N(OC)c1ccccc1COc1ccn(-c2ccc(Cl)cc2)n1	inactive	–
C=CC1(C)OC(=O)N(c2cc(Cl)cc(Cl)c2)C1=O (configuration not stated)	inactive	–
OC(c1ccc(Cl)cc1)(c1cncnc1)c1ccccc1Cl (configuration not stated)	–	34.9 µM (active)
CO/C=C(/C(=O)OC)c1ccccc1Oc1cc(Oc2ccccc2C#N)ncn1	inactive	–
C#CCOS(=O)OC1CCCCC1Oc1ccc(C(C)(C)C)cc1 (configuration not stated)	–	129 µM (active)
CCCC1COC(Cn2cncn2)(c2ccc(Cl)cc2Cl)O1 (configuration not stated)	inactive	–
CCCCOC(=O)c1ccccc1C(=O)OCCCC	inactive	–
CC(C)Oc1cc(-n2nc(C(C)(C)C)oc2=O)c(Cl)cc1Cl	inactive	–
CC(C)(C)c1ccc(CSc2cnn(C(C)(C)C)c(=O)c2Cl)cc1	inactive	–
